Drawing on PubChem BioAssay AID1645860 (Buhrlage Lab, Dana-Farber Cancer Institute and Novartis …, 2021), this text covers inhibition for 20 compounds.

Structures are written as SMILES. The whole screen tested about 47,000 compounds, of which about 2,500 (5.3%) were called active. For the sample, actives were picked, then their nearest neighbours and some compounds at random. Values without a mark were called inactive. Cut-off read from the data, not from the text of the source: active = inhibition above about 30%; inactive = the rest.

The target of the test is Ubiquitin carboxyl-terminal hydrolase 30 (Homo sapiens) (UniProt Q70CQ3). The experiment in a line: blocks human USP30 ubiquitin-rhodamine cleavage (AID 1645860). The settings on record: purified USP30, Ub-rhodamine cleavage fluorescence; at 25 µM; stronger effect = higher value.
Ubiquitin carboxyl-terminal hydrolase 30 (Homo sapiens), sequence (Q70CQ3 whole entry, looked up): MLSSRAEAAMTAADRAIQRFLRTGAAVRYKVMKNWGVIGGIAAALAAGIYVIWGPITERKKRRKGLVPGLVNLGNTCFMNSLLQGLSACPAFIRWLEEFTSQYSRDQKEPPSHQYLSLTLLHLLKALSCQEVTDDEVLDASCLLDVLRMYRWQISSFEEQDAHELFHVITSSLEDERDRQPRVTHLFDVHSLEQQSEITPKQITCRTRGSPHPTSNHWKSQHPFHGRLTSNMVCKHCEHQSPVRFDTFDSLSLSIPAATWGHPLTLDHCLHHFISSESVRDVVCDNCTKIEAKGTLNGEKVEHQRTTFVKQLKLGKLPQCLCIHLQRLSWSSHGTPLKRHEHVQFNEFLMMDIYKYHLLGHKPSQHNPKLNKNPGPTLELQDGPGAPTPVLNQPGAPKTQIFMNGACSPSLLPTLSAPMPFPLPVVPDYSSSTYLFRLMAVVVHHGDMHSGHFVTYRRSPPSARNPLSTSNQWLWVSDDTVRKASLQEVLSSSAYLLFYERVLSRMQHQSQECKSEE
What is called inhibition is the relative decrease from the control value, in per cent. As to `COc1ccccc1OCc1nc(C)c(C(C)=O)s1`, the inhibition is 6.92%.

For `O=C(NCC(c1ccco1)N1CCCCC1)c1ccccc1Cl` (stereo not given), the inhibition was -6.05%.

Regarding `O=C(c1ccc(N2CCCC2)nn1)N1CCN(c2ccccn2)CC1`, the inhibition was 3.65%.

With `COc1cccc(-c2ocnc2C(=O)NCc2ccc(OC)c(OC)c2)c1`, the inhibition was -25.4%.

With `CN(CC(=O)Nc1ccc(F)cc1Cl)Cc1ccc2c(c1)OCO2`, the inhibition was -9.47%.

On to `Cc1ccc(NC(=O)CCn2cnc3c2c(=O)n(C)c(=O)n3C)cc1`, for which the inhibition was 1.79%.

On to `COc1cccc(N2CCN(C(=O)Nc3ccc4c(c3)NC(=O)CO4)CC2)c1`, for which the inhibition is 69.6% (active).

With `CCN1CCc2nc(-c3ccccc3)n(CC(=O)Nc3cccc(Cl)c3C)c(=O)c2C1`, the inhibition was -97%.

For `Cc1nc(Nc2ccc(NC(=O)c3ccco3)cc2)cc(N2CCCCC2)n1`, the inhibition was -38.5%.

Consider `CSc1ncccc1C(=O)Nc1ccnn1C(C)c1ccncc1` (stereo not given), for which the inhibition was -23%.

Consider `CC(C(=O)N1c2ccccc2NC(=O)C1(C)C)N1CCCC1c1ccc2c(c1)OCCO2` (stereo not given), for which the inhibition was -221%.

Turning to `Cc1ccc(Cn2cc(-c3noc(-c4ccc[nH]4)n3)nn2)cc1`, the inhibition was 65% (active).

Regarding `CC(C)c1ccc(C(=O)N2CCN(c3cnn4cnnc4c3)CC2)cc1`, the inhibition was -7.33%.

On to `CC(C)n1cnc2c1C(C(=O)N1CCN(C)CC1)N(Cc1ccccc1)CC2` (stereo not given), for which the inhibition was 9.34%.

For the compound `CCC(=O)Nc1ccc2c(c1)nc(CCN1CCN(c3ccccn3)CC1)n2C`, the inhibition is -16.8%.

In the case of `O=C(Nc1ccccc1F)NC1CCCN(c2cc(-c3ccncc3)[nH]n2)C1` (stereo not given), the inhibition was 34.3% (active).

On to `CN1CCc2c(sc3nc(SCCc4ccccc4)n(-c4ccccc4)c(=O)c23)C1`, for which the inhibition is -152%.

On to `COc1cc(NC(=O)c2noc3c2CCc2sccc2-3)cc(OC)c1`, for which the inhibition was 8.21%.

Consider `Cc1cnc(N2CCC3(CC(=O)N(c4cccnc4)C3)C2)nc1` (stereo not given), for which the inhibition is -20.9%.

For the compound `CC(C)(C)CC(=O)N1CCN(c2ccc(N3CCCC3)nn2)CC1`, the inhibition is -15.1%.
